Screening results: PubChem, Sanford-Burnham Center for Chemical Genomics
A selection: hits, their analogues and other compounds. The true share with any hit is near 4%.
NALP1 inh – NALP1 inflammasome inhibitors in reconstituted yeast, colorimetric, S. cerevisiae, triplicate retest; S. cerevisiae NALP1/ASC/caspase-1 growth, X-gal OD620, 72 h; inhibition, % at 10 µM; actives 0.61% (n = 280,000); in the data active means inhibition mostly above about 24%, no sharp cut-off; inactive means mostly below about 32%
TIM10 inh – growth inhibitors of isogenic TIM10 control yeast, primary screen, counter-screen for tim10-1 yeast inhibitor project, luminescence, uHTS; S. cerevisiae TIM10 strain growth, BacTiter-Glo luminescence, 24 h; inhibition, % at 10 µM; actives 1.4% (n = 330,000); AID 463195, 2010;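 active means inhibition of 40% or more at the single tested concentration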;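 further: wild-type TIM10 isogenic control strain grown at permissive 25 °C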
tim23-1 inh – growth inhibitors of tim23-1 mutant yeast, primary screen, luminescence, uHTS; S. cerevisiae tim23-1 growth, BacTiter-Glo luminescence, 24 h; inhibition, % at 20 µM; actives 1.3% (n = 330,000); AID 463212, 2010;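 active means growth inhibition of the mutant yeast at or above 50%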;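 further: temperature-sensitive mutant grown at 25 °C; plate controls were DMSO-treated mutant yeast for no effect and medium wells lacking yeast for full effect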
tim10-1 inh – growth inhibitors of tim10-1 mutant yeast, primary screen, luminescence, uHTS; S. cerevisiae tim10-1 ts strain growth, BacTiter-Glo, 24 h; inhibition, % at 20 µM; actives 2.2% (n = 330,000); AID 463190, 2010;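 active means inhibition of at least 40%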;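 further: mutant grown at 25 °C; 0% = DMSO wells with yeast and 100% = wells holding no yeast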
NLRP3 yeast inh – NALP3 inflammasome inhibitors in reconstituted yeast, primary screen, luminescence, uHTS | Yeast reconstituted NLRP3/ASC/caspase-1, beta-gal luminescence, 24 h | inhibition, % at 10 µM | actives 0.39% (n = 330,000) | AID 2825, 2010;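 active means inhibition of 50% or more; inactive means inhibition below 50%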;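 further: plate controls were induced DMSO wells for no effect and uninduced yeast grown without galactose for full effect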
tim10-1 confirm – growth inhibitors of tim10-1 mutant yeast, confirmation, single concentration, luminescence, S. cerevisiae | shares compounds with tim10-1 inh | S. cerevisiae tim10-1 ts strain growth, BacTiter-Glo, 24 h | inhibition, % at 20 µM | actives 56% (n = 7,400) | AID 463213, 2010;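 active means inhibition of yeast growth at or above a set limit in either of two repeat tests at 20 µM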;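 further: tim10-1 mutant grown at permissive 25 °C to find synthetic lethal compounds; 0% = DMSO yeast wells and 100% = medium wells without yeast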
Numbers without * were called inactive; . = no result shown.

SMILES	NALP1 inh	TIM10 inh	tim23-1 inh	tim10-1 inh	NLRP3 yeast inh	tim10-1 confirm
COc1ccccc1-n1cc2c([N+](=O)[O-])cc([N+](=O)[O-])cc2n1	8.8	30.6	44.6	49.3*	18.3	37.6*
O=C(N/N=C/c1ccc(O)c2ncccc12)c1cccc(Br)c1	4.7	10.5	15.0	52.3*	-56.3	19.2
CC1CN(C(=O)c2ccc(Cl)c(S(=O)(=O)NCc3ccco3)c2)CC(C)O1 (centres undefined)	.	3.4	-7.2	-14.4	4.6	.
O=C(CCN1CCOCC1)c1ccc2c(c1)OCCO2	13.8	12.9	12.0	8.3	-1.6	.
CCOC(=O)c1c(NC(=O)/C=C/c2ccc(C)o2)sc(C)c1C	3.0	13.0	14.0	45.8*	3.7	24.5
Cc1ccc(OCCNc2cc(N3CCN(CCO)CC3)ccc2[N+](=O)[O-])cc1C	19.8	17.3	35.2	43.2*	16.5	22.7
S=c1[nH]nc(-c2ccccc2Br)n1Cc1ccccc1	-13.8	21.2	29.2	41.1*	15.5	25.5
COc1ccc(-n2ccnc2CN2CCCC(CO)(Cc3cccc(OC)c3)C2)cc1 (centres undefined)	14.1	19.7	18.2	41.0*	14.1	22.4
Cc1cc(NC(=O)c2noc3c2CCCC3)nn1Cc1ccc(Cl)cc1	12.2	17.4	26.9	44.7*	16.4	21.5
COc1ccc(CCNC(=O)c2cc3cc(F)ccc3nc2C)cc1OC	.	11.5	-1.7	8.5	12.2	.
CC(C)(C)[C@@H]1COC(=O)[C@@H](Cc2ccc(F)cc2)C/C=C\C[C@H](CC(=O)N(CCO)Cc2ccccc2)C(=O)N1	.	0.4	15.7	12.4	22.1	.
CC(C)Oc1ccc(CNC(=S)N/N=C/c2ccc([N+](=O)[O-])cc2)cc1	0.2	-1.9	-3.4	43.3*	27.9	21.9
Cc1cc(C)cc(N=Cc2c(O)c3ccccc3oc2=O)c1	3.6	8.7	9.3	7.6	1.4	.
COc1cccc(-c2nn(C)c3sc(C(=O)NCc4ccccn4)cc23)c1	4.7	13.3	29.9	45.2*	16.6	17.6
CC(=O)c1ccc(NC(=S)NC(C)c2ccc(Cl)cc2Cl)cc1 (centres undefined)	7.5	25.9	27.0	55.7*	1.4	33.4*
CCn1c2c(c(=N)c3c1CCC3)CCCC2	1.8	1.7	-7.9	-13.2	6.3	.
O=C(NP(=O)(N1CCCC1)N1CCCC1)C1=C(N2CCOCC2)/C(=C/c2cccc([N+](=O)[O-])c2)CC1	11.5	16.3	11.1	27.9	-8.7	.
COc1cc(C2C=C(Nc3ccccc3)C(=O)N2c2ccccc2)ccc1O (centres undefined)	5.3	19.3	20.6	41.9*	26.9	10.9
O=c1ccc(N=Nc2ccccc2)ccc1O	13.5	.	.	.	.	.
CC(=O)c1cc(Cl)ccc1OC(=O)c1ccco1	25.0	1.5	5.3	0.9	1.2	.
N#Cc1ccc(-c2csc(NNC(=O)c3ccccc3)n2)cc1	14.0	-6.1	9.0	3.8	18.6	.
Cc1cc(C)cc(NC(=O)c2sc3nc4n(c(=O)c3c2C)CCC4)c1	12.6	5.6	24.6	42.9*	19.4	4.6
CC(=O)Nc1ccc(Sc2ncnc3scc(-c4ccccc4)c23)cc1	41.1	35.3	28.6	27.8	31.7	.
COc1ccc(CN(C)C2c3ccccc3-c3ccccc32)cc1	28.4	-22.2	-5.2	-33.2	9.4	.
COc1ccccc1N1CCN(C2CC(=O)N(c3cccc(Br)c3)C2=O)CC1 (centres undefined)	-3.7	10.6	26.8	48.7*	18.1	36.5*
SMILES	NALP1 inh	TIM10 inh	tim23-1 inh	tim10-1 inh	NLRP3 yeast inh	tim10-1 confirm
CC[n+]1c(C)sc2c(C)cc(C)cc21	21.1	24.5	29.5	41.7*	9.6	33.8*
COc1ccc(C(=O)NC2CCCc3c2cnn3-c2cc(F)cc(F)c2)c(OC)c1OC (centres undefined)	6.6	11.9	38.9	41.5*	5.3	28.0*
CC(C)/C=C1\CC/C(=C\c2cccnc2)C1=O	-5.6	30.2	41.2	23.5	2.3	.
CCOC(=O)c1c(C)oc2ccc(O)c(CN(C)C)c12	1.8	9.9	21.2	21.9	17.6	.
O=C1c2ccccc2NC(c2ccc(Br)s2)N1O (centres undefined)	.	16.0	26.6	-0.9	9.5	.
Cc1cc2cc(CCNS(=O)(=O)c3ccc(F)cc3)c(=O)[nH]c2cc1C	-16.3	-11.0	11.5	15.2	2.9	.
CCOCCOC(=O)COc1ccc2c(-c3ccccc3)cc(=O)oc2c1	35.6	3.0	20.2	23.7	11.5	.
Cc1cc(C)n(C(=O)Cn2nc([N+](=O)[O-])c(Br)c2C)n1	1.5	-16.1	4.6	25.0	4.5	.
O=C(c1ccc2c(c1)OCCO2)N1CCN(c2ncc(C(F)(F)F)cc2Cl)CC1	.	10.4	41.7	48.1*	16.7	34.4*
O=C(c1ccncc1)c1ccc(NC(=O)c2cccs2)cc1	12.6	24.1	-5.9	-21.2	-9.7	.
N/C(=N\OC(=O)Cc1ccccc1)c1ccc(Br)cc1	16.8	25.2	21.1	37.4	11.5	.
CCOC(=O)N1CCN(C2=C(NS(=O)(=O)c3ccccc3)C(=O)c3ccccc3C2=O)CC1	-1.1	24.8	34.3	54.6*	15.3	15.2
CCOC(=O)c1cc(CC)sc1NC(=O)c1ccc2c(c1)OCCO2	31.4	32.2	16.5	41.3*	2.4	9.1
CCOC(=O)Cc1csc(NC(=S)NC(=O)C(C)(C)C)n1	14.4	17.3	33.8	41.2*	-3.5	18.2
Cc1cc(C(=O)NNC2CC(=O)N(c3ccc4ccccc4c3)C2=O)c(C)o1 (centres undefined)	-8.9	6.9	10.6	0.1	-2.3	.
C=C1CCC[C@]2(C)C[C@H]3OC(=O)C(CN4CCOCC4)[C@H]3C[C@@H]12 (some centres undefined)	-26.7	23.7	35.9	50.9*	-15.8	45.5*
CN1C(=O)C2(c3ccccc31)N(C)CC(c1ccccn1)C21SC(=S)N(Cc2ccco2)C1=O (centres undefined)	-1.1	33.1	40.7	47.3*	3.1	29.8
COC(=O)C1=C(C)NC(=O)/C1=C\c1ccc2c(c1)OCO2	2.5	25.8	31.4	42.4*	22.6	26.5
COCCNC(=O)/C(C#N)=C/C(C)=C/c1ccccc1	39.1	16.9	42.4	53.2*	2.4	42.2*
COc1ccc(-c2cc(-c3ccccc3)n3ncnc3n2)cc1	10.0	30.9	31.5	49.4*	36.0	22.0
